According to PubChem BioAssay (EPA / NIEHS):
Several values for one entry are separate records, joined by “and”; a condition that tells them apart may be missing. Identical values can stand only once. Records with an inconclusive call do not appear. Activity calls are given as the source filed them. The calls were made as follows, unless noted: active = hit-call score of the fitted dose curve at least 0.9, where 1 is the maximum; inconclusive = response in the unintended direction; inactive = score below 0.9.

Assays:
[1] = target: human Peroxisome Proliferator-activated Receptor delta (PPARd), PPARD (gene 5467) (UniProt Q03181); test: ATG_PPARd_TRANS: Attagene TRANS-FACTORIAL HepG2 Assay for human Peroxisome Proliferator-activated Receptor delta (PPARd) (AID 2283002)
In short: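 HepG2 cells transiently transfected with GAL4-UAS multiplexed reporter units driven by exogenous chimeric NR-GAL4 proteins; 24 h compound exposure. Reporter mRNA measured by RT-PCR, 6-FAM primer extension, HpaI digestion and capillary electrophoresis; gain of signal fitted relative to DMSO.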

[2] = read-out: Intercellular Adhesion Molecule 1 (ICAM1), ICAM1 (gene 3383); test: BSK_3C_ICAM1: BioMAP Diversity Plus: 3C Assay for Intercellular Adhesion Molecule 1 (ICAM1) Biomarker Activity (AID 2283003; active = hit-call score of the fitted dose curve at least 0.9, where 1 is the maximum; inactive = score below 0.9); conditions: primary human endothelial cells (HUVEC); actives raise or lower the signal
In short: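 Human vascular endothelial primary cells, 3C conditions, 24 h treatment. ICAM-1 by ELISA.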

[3] = target: human Retinoic Acid Receptor beta (RARb), RARB (gene 5915) (UniProt P10826); test: ATG_RARb_TRANS: Attagene TRANS-FACTORIAL HepG2 Assay for human Retinoic Acid Receptor beta (AID 2283004)
In short: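 Fluorescent capillary-electrophoresis detection of GAL4-UAS reporter mRNA defines the endpoint, with induction over DMSO-treated wells scored as activity. Transiently transfected human hepatoma HepG2 cells expressing exogenous NR–Gal4 proteins are exposed to test chemicals for 24 h.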

[4] = target: Peroxisome proliferator-activated receptor gamma (Homo sapiens) (UniProt P37231); test: ATG_PPARg_TRANS: Attagene TRANS-FACTORIAL HepG2 Assay for human Peroxisome Proliferator-activated Receptor-gamma (PPARg) (AID 2283007)
In short: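 A TRANS-format multiplexed reporter assay measures activity of an exogenous chimeric NR-Gal4 protein in HepG2 cells. After 24 h of chemical exposure, reporter transcripts are amplified, fluorescently labelled and sized by capillary electrophoresis, with gain of signal scored against DMSO.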

[5] = target: Nuclear receptor subfamily 1 group I member 2 (Homo sapiens) (UniProt O75469); test: ATG_PXR_TRANS: Attagene TRANS-FACTORIAL HepG2 Assay for human Pregnane X Receptor (PXR) (AID 2283008)
In short: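 Measures mRNA induction of a GAL4-UAS-driven reporter in human HepG2 cells transiently expressing PXR fused to Gal4, following 24 h treatment. DMSO served as negative control and baseline.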

[6] = target: human RAR-related Orphan Receptor beta (RORb), RORB (gene 6096) (UniProt Q92753); test: ATG_RORb_TRANS: Attagene TRANS-FACTORIAL HepG2 Assay for human RAR-related Orphan Receptor beta (RORb) (AID 2283010)
In short: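 In this TRANS-format test, human HepG2 cells express chimeric NR-Gal4 fusion proteins driving GAL4-UAS reporters. After 24 h dosing, reporter transcripts are measured by fluorescent RT-PCR/capillary electrophoresis, with DMSO as negative control.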

[7] = target: human Thyroid Receptor alpha (THRa1), THRA (gene 7067) (UniProt P10827); test: ATG_THRa1_TRANS: Attagene TRANS-FACTORIAL HepG2 Assay for human Thyroid Receptor alpha (THRa1) (AID 2283014)
In short: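 Measured here is mRNA from a GAL4-UAS reporter in transfected HepG2 cells carrying a Gal4-fused receptor, 24 h post-dose. DMSO served as negative control and baseline.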

[8] = read-out: E-selectin (Homo sapiens) (UniProt P16581); test: BSK_3C_Eselectin: BioMAP Diversity Plus: 3C Assay for Eselectin Biomarker Activity (AID 2283015; active = hit-call score of the fitted dose curve at least 0.9, where 1 is the maximum; inactive = score below 0.9); conditions: primary human endothelial cells (HUVEC); actives raise or lower the signal
In short: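 Endpoint derived by bidirectional fitting against DMSO vehicle; signal is ELISA-detected E-selectin from primary HUVEC at 24 h post-dosing, with parallel SRB staining (0.1% SRB, 560 nm) flagging cytotoxicity.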

[9] = read-out: Interleukin-1 alpha (IL1a), IL1A (gene 3552); test: BSK_BE3C_IL1a: BioMAP Diversity Plus: BE3C Assay for Interleukin-1 alpha (IL1a) Biomarker Activity (AID 2283016; active = hit-call score of the fitted dose curve at least 0.9, where 1 is the maximum; inactive = score below 0.9); conditions: primary human bronchial epithelial cells; actives raise or lower the signal
In short: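 Cultures of primary human bronchial epithelial cells receive test chemical. After 24 h, IL-1a is quantified by ELISA, while parallel wells are fixed in TCA and SRB-stained for total protein. Changes in either direction are fitted relative to DMSO.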

[10] = read-out: Monocyte Chemoattractant Protein-1 (MCP1), CCL2 (gene 6347); test: BSK_3C_MCP1: BioMAP Diversity Plus: 3C Assay for Monocyte Chemoattractant Protein-1 (MCP1) Biomarker Activity (AID 2283017; active = hit-call score of the fitted dose curve at least 0.9, where 1 is the maximum; inactive = score below 0.9); conditions: primary human endothelial cells (HUVEC); actives raise or lower the signal
In short: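 Using human vascular primary endothelium, researchers measured MCP-1 by ELISA 24 h after treatment, with DMSO serving as negative control for bidirectional fitting.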

[11] = read-out: Monocyte Chemoattractant Protein-1 (MCP1), CCL2 (gene 6347); test: BSK_4H_MCP1: BioMAP Diversity Plus: 4H Assay for Monocyte Chemoattractant Protein-1 (MCP1) Biomarker Activity (AID 2283018; active = hit-call score of the fitted dose curve at least 0.9, where 1 is the maximum; inactive = score below 0.9); conditions: primary human endothelial cells (HUVEC); actives raise or lower the signal
In short: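 Readout: MCP-1 ELISA on compound-treated HUVEC, sampled 24 h post-dosing. Baseline and negative control DMSO; bidirectional fit. Overt toxicity checked alongside by sulforhodamine B protein staining at time of biomarker measurement.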

[12] = read-out: Human Leukocyte Antigen - DR isotype (HLADR), HLA-DRA (gene 3122); test: BSK_3C_HLADR: BioMAP Diversity Plus: 3C Assay for Human Leukocyte Antigen - DR isotype (HLADR) Biomarker Activity (AID 2283019; active = hit-call score of the fitted dose curve at least 0.9, where 1 is the maximum; inactive = score below 0.9;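 also: ELISA of cell-surface HLA-DR on HUVEC 24 h after dosing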); conditions: primary human endothelial cells (HUVEC); actives raise or lower the signal
In short: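 Compound added to primary HUVEC cultures, 24 h incubation, then HLA-DR determined by ELISA; endpoint derived by bidirectional fitting relative to DMSO negative control.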

[13] = target: human Peroxisome Proliferator-activated Receptor alpha (PPARa), PPARA (gene 5465) (UniProt Q07869); test: ATG_PPARa_TRANS: Attagene TRANS-FACTORIAL HepG2 Assay for human Peroxisome Proliferator-activated Receptor alpha (PPARa) (AID 2283001)
In short: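 Measures transcriptional activity of an exogenous chimeric PPARa-Gal4 protein in transiently transfected HepG2 cells after 24 h dosing. Reporter mRNA quantified via RT-PCR and capillary electrophoresis; DMSO served as negative control.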

[14] = target: human Retinoic Acid Receptor gamma (RARg), RARG (gene 5916) (UniProt P13631); test: ATG_RARg_TRANS: Attagene TRANS-FACTORIAL HepG2 Assay for human Retinoic Acid Receptor gamma (RARg) (AID 2283009)
In short: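 HepG2, RARg-GAL4 TRANS system, 24 h exposure; reporter mRNA by RT-PCR + CE fluorescence; increase over DMSO.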

[15] = target: human Retinoid X Receptor beta (RXRb), RXRB (gene 6257) (UniProt P28702); test: ATG_RXRb_TRANS: Attagene TRANS-FACTORIAL HepG2 Assay for human Retinoid X Receptor beta (RXRb) (AID 2283013)
In short: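 Multiplexed TRANS reporter assay in HepG2; 24 h dosing; reporter mRNA by RT-PCR/CE fluorescence; gain-of-signal relative to DMSO.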

[16] = target: Retinoic acid receptor alpha (Homo sapiens) (UniProt P10276); test: ATG_RARa_TRANS: Attagene TRANS-FACTORIAL HepG2 Assay for human Retinoic Acid Receptor alpha (RARa) (AID 2283005)
In short: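 HepG2 transiently transfected with multiplex GAL4-UAS reporter units including a human RARa–GAL4 chimera; 24 h compound exposure. Reporter mRNA quantified by RT-PCR, 6-FAM labeling and capillary electrophoresis; gain of signal versus DMSO.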

[17] = target: human RAR-related Orphan Receptor gamma (RORg), RORC (gene 6097) (UniProt P51449); test: ATG_RORg_TRANS: Attagene TRANS-FACTORIAL HepG2 Assay for human RAR-related Orphan Receptor gamma (RORg) (AID 2283011)
In short: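 Chimeric RORg-Gal4 transactivation in transfected HepG2; 24 h exposure; RT-PCR/capillary electrophoresis readout of reporter mRNA, DMSO baseline.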

[18] = target: Retinoic acid receptor RXR-alpha (Homo sapiens) (UniProt P19793); test: ATG_RXRa_TRANS: Attagene TRANS-FACTORIAL HepG2 Assay for human Retinoid X Receptor alpha (RXRa) (AID 2283012)
In short: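 Cells (HepG2) carried transiently transfected GAL4-responsive reporter units. Following a 24 h chemical incubation, reporter mRNA induction was read via RT-PCR fragment analysis; DMSO served as negative control and baseline.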

[19] = BSK_3C_Proliferation: Cell Proliferation Assessment in the BioMAP Diversity Plus: 3C Assay (AID 2283006; active = hit-call score of the fitted dose curve at least 0.9, where 1 is the maximum; inactive = score below 0.9); conditions: primary human endothelial cells (HUVEC)
In short: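 Proliferation of human vascular endothelial primary cells after 48 h dosing, quantified as SRB-stained protein at 560 nm relative to DMSO.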

Measured: AC50

Sequence of human Peroxisome Proliferator-activated Receptor delta (PPARd), PPARD (gene 5467) (Q03181 whole entry, looked up, the tested form may be a part): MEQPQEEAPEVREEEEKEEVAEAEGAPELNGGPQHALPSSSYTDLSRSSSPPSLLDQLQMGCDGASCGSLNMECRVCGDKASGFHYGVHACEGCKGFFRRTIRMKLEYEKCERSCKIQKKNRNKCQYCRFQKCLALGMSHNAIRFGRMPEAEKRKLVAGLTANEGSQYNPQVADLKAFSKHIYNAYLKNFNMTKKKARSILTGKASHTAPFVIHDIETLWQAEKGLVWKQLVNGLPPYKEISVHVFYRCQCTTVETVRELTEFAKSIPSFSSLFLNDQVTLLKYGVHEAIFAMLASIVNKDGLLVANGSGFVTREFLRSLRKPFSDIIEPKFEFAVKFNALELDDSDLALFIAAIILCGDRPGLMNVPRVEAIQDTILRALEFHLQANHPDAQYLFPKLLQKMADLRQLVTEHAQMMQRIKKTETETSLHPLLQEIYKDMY
Sequence of human Retinoic Acid Receptor gamma (RARg), RARG (gene 5916) (P13631 whole entry, looked up, the tested form may be a part): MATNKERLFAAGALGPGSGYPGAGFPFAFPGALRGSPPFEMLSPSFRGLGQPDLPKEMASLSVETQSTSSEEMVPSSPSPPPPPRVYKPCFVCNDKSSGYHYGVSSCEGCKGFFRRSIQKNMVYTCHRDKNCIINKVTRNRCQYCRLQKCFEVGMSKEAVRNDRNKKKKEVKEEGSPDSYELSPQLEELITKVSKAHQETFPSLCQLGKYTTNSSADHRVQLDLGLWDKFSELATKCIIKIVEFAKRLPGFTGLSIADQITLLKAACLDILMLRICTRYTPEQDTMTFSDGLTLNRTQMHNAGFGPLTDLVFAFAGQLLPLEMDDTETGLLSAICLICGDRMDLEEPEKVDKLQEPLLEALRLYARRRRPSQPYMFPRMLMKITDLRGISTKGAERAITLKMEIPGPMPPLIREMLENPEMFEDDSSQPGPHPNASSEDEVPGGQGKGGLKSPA
Sequence of Nuclear receptor subfamily 1 group I member 2 (Homo sapiens) (O75469 whole entry, looked up, the tested form may be a part): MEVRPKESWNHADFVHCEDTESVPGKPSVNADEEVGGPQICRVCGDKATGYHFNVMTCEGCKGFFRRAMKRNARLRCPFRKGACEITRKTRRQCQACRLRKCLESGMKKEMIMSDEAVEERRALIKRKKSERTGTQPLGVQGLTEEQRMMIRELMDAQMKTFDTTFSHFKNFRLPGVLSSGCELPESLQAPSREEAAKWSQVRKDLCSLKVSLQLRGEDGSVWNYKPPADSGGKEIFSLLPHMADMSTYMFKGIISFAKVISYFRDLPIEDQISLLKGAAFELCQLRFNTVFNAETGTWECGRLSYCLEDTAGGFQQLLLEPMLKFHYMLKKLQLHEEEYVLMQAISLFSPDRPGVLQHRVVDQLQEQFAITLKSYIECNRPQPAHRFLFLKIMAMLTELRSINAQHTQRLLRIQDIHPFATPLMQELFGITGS
Sequence of Retinoic acid receptor alpha (Homo sapiens) (P10276 whole entry, looked up, the tested form may be a part): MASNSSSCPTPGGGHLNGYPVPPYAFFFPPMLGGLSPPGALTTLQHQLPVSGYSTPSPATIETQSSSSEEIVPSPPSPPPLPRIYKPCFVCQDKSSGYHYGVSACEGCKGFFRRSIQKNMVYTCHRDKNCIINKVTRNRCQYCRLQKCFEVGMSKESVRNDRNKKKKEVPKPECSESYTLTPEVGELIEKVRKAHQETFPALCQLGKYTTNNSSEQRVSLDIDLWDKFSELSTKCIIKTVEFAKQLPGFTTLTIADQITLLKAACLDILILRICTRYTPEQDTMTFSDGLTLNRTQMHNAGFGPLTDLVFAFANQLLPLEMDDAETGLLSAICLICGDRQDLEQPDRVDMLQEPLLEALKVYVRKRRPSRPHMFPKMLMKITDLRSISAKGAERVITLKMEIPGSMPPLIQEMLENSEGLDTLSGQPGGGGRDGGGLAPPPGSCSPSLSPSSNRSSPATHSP
Sequence of human Peroxisome Proliferator-activated Receptor alpha (PPARa), PPARA (gene 5465) (Q07869 whole entry, looked up, the tested form may be a part): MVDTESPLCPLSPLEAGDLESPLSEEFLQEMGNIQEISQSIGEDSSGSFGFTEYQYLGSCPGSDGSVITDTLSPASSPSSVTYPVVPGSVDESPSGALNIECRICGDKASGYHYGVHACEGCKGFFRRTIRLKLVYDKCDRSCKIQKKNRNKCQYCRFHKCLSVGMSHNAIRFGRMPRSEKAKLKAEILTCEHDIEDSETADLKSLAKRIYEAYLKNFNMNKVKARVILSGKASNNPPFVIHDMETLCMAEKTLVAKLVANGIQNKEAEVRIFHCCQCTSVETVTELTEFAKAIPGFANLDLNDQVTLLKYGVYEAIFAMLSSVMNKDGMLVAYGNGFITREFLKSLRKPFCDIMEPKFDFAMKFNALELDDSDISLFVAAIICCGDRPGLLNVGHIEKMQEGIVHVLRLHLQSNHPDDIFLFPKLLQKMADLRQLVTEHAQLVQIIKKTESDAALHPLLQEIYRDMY
Sequence of human Retinoid X Receptor beta (RXRb), RXRB (gene 6257) (P28702 whole entry, looked up): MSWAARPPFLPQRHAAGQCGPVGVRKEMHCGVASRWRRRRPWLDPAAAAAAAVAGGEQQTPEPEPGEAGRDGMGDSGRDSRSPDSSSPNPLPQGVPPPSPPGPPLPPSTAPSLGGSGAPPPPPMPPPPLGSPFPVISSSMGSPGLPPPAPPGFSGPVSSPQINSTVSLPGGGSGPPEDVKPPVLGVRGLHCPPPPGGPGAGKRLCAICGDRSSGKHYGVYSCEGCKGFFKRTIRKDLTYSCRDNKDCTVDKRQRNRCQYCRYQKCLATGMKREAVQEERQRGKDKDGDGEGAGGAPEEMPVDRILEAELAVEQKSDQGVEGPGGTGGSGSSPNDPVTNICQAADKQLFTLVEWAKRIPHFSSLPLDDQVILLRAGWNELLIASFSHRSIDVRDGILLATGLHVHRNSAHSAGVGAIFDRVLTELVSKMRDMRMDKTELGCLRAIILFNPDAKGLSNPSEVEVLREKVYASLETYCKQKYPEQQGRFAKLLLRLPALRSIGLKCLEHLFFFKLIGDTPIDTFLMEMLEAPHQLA
Sequence of human Retinoic Acid Receptor beta (RARb), RARB (gene 5915) (P10826 whole entry, looked up, the tested form may be a part): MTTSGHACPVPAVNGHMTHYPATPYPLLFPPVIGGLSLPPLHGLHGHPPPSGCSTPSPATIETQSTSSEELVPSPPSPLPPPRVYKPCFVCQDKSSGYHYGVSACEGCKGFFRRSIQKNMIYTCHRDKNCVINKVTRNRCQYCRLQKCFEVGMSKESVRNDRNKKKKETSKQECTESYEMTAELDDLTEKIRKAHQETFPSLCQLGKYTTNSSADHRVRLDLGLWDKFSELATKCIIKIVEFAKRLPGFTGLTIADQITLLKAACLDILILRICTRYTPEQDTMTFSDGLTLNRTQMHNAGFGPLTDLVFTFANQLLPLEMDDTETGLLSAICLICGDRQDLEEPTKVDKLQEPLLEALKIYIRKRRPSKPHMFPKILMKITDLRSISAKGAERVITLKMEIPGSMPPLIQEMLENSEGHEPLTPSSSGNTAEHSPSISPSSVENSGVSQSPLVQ
Sequence of E-selectin (Homo sapiens) (P16581 whole entry, looked up): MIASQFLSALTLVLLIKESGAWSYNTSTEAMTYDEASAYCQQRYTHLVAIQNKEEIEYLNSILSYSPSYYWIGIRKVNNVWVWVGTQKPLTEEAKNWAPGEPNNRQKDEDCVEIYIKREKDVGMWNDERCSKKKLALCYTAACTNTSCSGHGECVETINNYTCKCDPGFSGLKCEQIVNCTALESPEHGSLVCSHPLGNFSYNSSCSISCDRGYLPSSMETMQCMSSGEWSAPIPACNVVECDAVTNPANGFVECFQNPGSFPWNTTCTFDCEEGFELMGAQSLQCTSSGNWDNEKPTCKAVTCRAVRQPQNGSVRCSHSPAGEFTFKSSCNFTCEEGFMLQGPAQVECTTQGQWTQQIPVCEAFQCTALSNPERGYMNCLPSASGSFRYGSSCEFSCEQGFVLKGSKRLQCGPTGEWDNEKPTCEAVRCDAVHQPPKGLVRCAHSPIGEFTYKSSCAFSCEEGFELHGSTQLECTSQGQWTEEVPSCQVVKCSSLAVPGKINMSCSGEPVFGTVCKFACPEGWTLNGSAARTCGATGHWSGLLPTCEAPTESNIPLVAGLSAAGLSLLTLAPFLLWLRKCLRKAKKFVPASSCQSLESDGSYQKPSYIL
Sequence of human RAR-related Orphan Receptor beta (RORb), RORB (gene 6096) (Q92753 whole entry, looked up, the tested form may be a part): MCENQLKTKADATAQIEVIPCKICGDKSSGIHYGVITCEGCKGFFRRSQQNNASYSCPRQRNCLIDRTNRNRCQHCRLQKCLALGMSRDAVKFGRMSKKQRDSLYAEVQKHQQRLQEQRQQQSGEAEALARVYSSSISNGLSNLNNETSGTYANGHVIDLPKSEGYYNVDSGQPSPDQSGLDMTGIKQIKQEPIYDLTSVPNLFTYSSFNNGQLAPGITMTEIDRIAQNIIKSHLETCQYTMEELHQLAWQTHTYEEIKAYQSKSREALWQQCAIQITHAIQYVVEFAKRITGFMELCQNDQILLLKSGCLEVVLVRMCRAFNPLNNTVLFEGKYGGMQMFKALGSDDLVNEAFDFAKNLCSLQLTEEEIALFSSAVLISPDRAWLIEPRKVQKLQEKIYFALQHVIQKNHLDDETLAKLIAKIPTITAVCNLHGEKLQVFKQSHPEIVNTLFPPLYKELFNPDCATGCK
Sequence of human RAR-related Orphan Receptor gamma (RORg), RORC (gene 6097) (P51449 whole entry, looked up, the tested form may be a part): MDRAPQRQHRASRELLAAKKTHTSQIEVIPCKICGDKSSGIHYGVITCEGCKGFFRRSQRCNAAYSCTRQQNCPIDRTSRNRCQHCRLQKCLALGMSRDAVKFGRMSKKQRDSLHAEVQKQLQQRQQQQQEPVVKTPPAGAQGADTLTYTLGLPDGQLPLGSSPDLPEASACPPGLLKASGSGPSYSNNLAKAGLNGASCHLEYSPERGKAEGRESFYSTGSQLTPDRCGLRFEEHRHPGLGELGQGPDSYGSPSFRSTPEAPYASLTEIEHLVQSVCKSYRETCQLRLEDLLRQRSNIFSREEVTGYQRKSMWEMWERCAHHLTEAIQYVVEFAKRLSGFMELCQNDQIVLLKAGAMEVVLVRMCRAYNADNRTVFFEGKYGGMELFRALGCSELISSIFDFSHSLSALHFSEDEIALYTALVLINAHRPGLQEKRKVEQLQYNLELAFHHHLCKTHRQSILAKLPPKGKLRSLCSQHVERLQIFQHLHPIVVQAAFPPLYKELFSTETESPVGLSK

O=C=Nc1cccc2c(N=C=O)cccc12
inactive: [1] | [2] | [3] | [4] | [6] | [7] | [8] | [9] | [10] | [12]
active: [5] 0.628 µM | [11] 502 nM

CC(C)OC(=O)COc1ccc(Cl)cc1Cl
inactive: [13] | [4] | [5] | [14] | [6]

C#CC(O)CCC (centres undefined)
inactive: [13] | [3] | [4] | [6] | [15]

O=C(F)C1(F)C(F)(F)C(F)(F)C(F)(F)C(F)(F)C1(F)F
inactive: [1] | [2] | [3] | [16] | [4] | [8] | [9] | [10] | [11]

CN(N=O)C(=O)N[C@@H]1[C@@H](O)[C@H](O)[C@@H](CO)O[C@@H]1O
inactive: [13] | [1] | [5] | [14] | [6] | [17] | [18] | [7]

FC(F)(F)C(F)(F)C(F)(F)C(F)(F)C(F)(F)C(F)(F)CC[Si](Cl)(Cl)Cl
inactive: [13] | [2] | [3] | [19] | [4] | [14] | [18] | [15] | [8] | [9] | [10] | [11]

OCCCC(F)(F)C(F)(F)C(F)(F)C(F)(F)C(F)(F)C(F)(F)C(F)(F)C(F)(F)F
inactive: [1] | [3] | [16] | [4] | [5] | [14] | [7]
active: [2] 22.4 µM and 45.5 µM | [18] 23.8 µM | [15] 2.86 µM | [8] 27.4 µM and 50.6 µM | [10] 20.8 µM and 31.7 µM | [11] 45.5 µM and 46.7 µM

CC(C)OC=O
inactive: [13] | [4] | [5] | [6] | [15]

COC(=O)c1ccc(C=O)cc1
inactive: [13] | [4] | [6] | [17]

Nc1cc([N+](=O)[O-])cc(Cl)c1O
inactive: [13] | [2] | [19] | [17] | [8] | [10] | [11] | [12]

C=CCOC(=O)CC(C)C
inactive: [6] | [17]

CCOC(OCC)OCC
inactive: [1] | [16] | [4] | [6] | [17] | [18]

CCN=C1C=CC(=C(c2ccc(N(CC)CC)cc2)c2ccc(N(CC)CC)cc2)c2ccccc21
active: [2] 3.69 µM and 3.76 µM | [8] 3.62 µM and 2.78 µM | [10] 2.22 µM and 2.19 µM | [11] 1.03 µM and 1.16 µM
inactive: [4] | [5] | [18]

CC(C)(C)c1cc(CCC(=O)OCC(COC(=O)CCc2cc(C(C)(C)C)c(O)c(C(C)(C)C)c2)(COC(=O)CCc2cc(C(C)(C)C)c(O)c(C(C)(C)C)c2)COC(=O)CCc2cc(C(C)(C)C)c(O)c(C(C)(C)C)c2)cc(C(C)(C)C)c1O
inactive: [1] | [6] | [17]
active: [15] 22.3 µM

Cc1ccc(O)cn1
inactive: [1] | [4] | [5] | [17] | [18]

O=c1cccc[nH]1
inactive: [3] | [16] | [4] | [6] | [17] | [18] | [15]

CCc1ccc(C)nc1
inactive: [16] | [4] | [17]

O=C=NCc1cccc(CN=C=O)c1
inactive: [1] | [2] | [18] | [15] | [7] | [8] | [9] | [10] | [11] | [12]

O=C1OC(=O)c2ccc3c4c(ccc1c24)C(=O)OC3=O
inactive: [1] | [4] | [17] | [7]
